Results reported in PubChem BioAssay (NCI).
The panel holds about 83,000 compounds, 20% with a hit somewhere; the sample as a whole holds those more often.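 Step 1: grow cells in 96-well plates. Step 2: add test compound at a single concentration. Step 3: incubate 48 h. Step 4: record percent growth.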 Calls of active or inactive are those of the source. How the source made its calls: active means growth percent below 10; inactive means the rest.

Key:
Test in all cases: NCI-60 one-dose screen, 48 h (100 = growth as untreated, 0 = no growth, -100 = all killed)
SK-MEL-2 melanoma = system: SK-MEL-2 melanoma
EKVX NSCLC = system: EKVX NSCLC
SN12C renal = system: SN12C renal
UO-31 renal = system: UO-31 renal
TK-10 renal = system: TK-10 renal
ACHN renal = system: ACHN renal
CAKI-1 renal = conditions: 10 µM unless noted
A498 renal = system: A498 renal
CCRF-CEM leukemia = system: CCRF-CEM leukemia
MOLT-4 leukemia = system: MOLT-4 leukemia

Measured: growth

NS(=O)(=O)c1ccc(C(=O)N=Nc2c(O)[nH]c3c(F)cccc23)cc1
inactive: SK-MEL-2 melanoma; 10 µM unless noted 104% | EKVX NSCLC; 10 µM unless noted 102% | SN12C renal; 10 µM unless noted 97.1% | UO-31 renal; 10 µM unless noted 76.4% | TK-10 renal; 10 µM unless noted 107% | ACHN renal; 10 µM unless noted 97.3% | CAKI-1 renal 93.2% | A498 renal; 10 µM unless noted 104% | CCRF-CEM leukemia; 10 µM unless noted 102% | MOLT-4 leukemia; 10 µM unless noted 124%

Cc1ccc(/C=C(\C#N)c2cc3ccccc3[nH]2)cc1
inactive: SK-MEL-2 melanoma; 10 µM unless noted 48.8% | EKVX NSCLC; 10 µM unless noted 74.7% | SN12C renal; 10 µM unless noted 50.3% | UO-31 renal; 10 µM unless noted 69.8% | TK-10 renal; 10 µM unless noted 82.6% | ACHN renal; 10 µM unless noted 85.6% | CAKI-1 renal 45.6% | A498 renal; 10 µM unless noted 57.2% | CCRF-CEM leukemia; 10 µM unless noted 46% | MOLT-4 leukemia; 10 µM unless noted 30.6%

COc1ccc(/C=C/C(=O)c2cc3c(N)c(C(=O)Nc4ccccc4Cl)sc3nc2C)cc1
inactive: SK-MEL-2 melanoma; 10 µM unless noted 30.6% | EKVX NSCLC; 10 µM unless noted 66.8% | SN12C renal; 10 µM unless noted 53.8% | TK-10 renal; 10 µM unless noted 20.4% | ACHN renal; 10 µM unless noted 10.2% | CAKI-1 renal 31.9% | A498 renal; 10 µM unless noted 30.9% | CCRF-CEM leukemia; 10 µM unless noted 58.9% | MOLT-4 leukemia; 10 µM unless noted 36.2%
active: UO-31 renal; 10 µM unless noted -10.2%

Cc1ccc(S(=O)(=O)Nc2cc(Sc3ccccc3)c(O)c3ccccc23)cc1
inactive: SK-MEL-2 melanoma; 10 µM unless noted 81.8% | EKVX NSCLC; 10 µM unless noted 116% | SN12C renal; 10 µM unless noted 64.2% | UO-31 renal; 10 µM unless noted 64% | TK-10 renal; 10 µM unless noted 111% | ACHN renal; 10 µM unless noted 91.5% | CAKI-1 renal 73.1% | A498 renal; 10 µM unless noted 70% | CCRF-CEM leukemia; 10 µM unless noted 12.7%
active: MOLT-4 leukemia; 10 µM unless noted -32.2%

CC(C)=CCc1cc(O)c(O)c2oc3cc(O)cc(O)c3c(=O)c12
inactive: SK-MEL-2 melanoma; 10 µM unless noted 97.3% | EKVX NSCLC; 10 µM unless noted 78.2% | SN12C renal; 10 µM unless noted 58.4% | UO-31 renal; 10 µM unless noted 45.9% | TK-10 renal; 10 µM unless noted 46.7% | ACHN renal; 10 µM unless noted 41.5% | CAKI-1 renal 36.7% | A498 renal; 10 µM unless noted 101% | CCRF-CEM leukemia; 10 µM unless noted 29.5% | MOLT-4 leukemia; 10 µM unless noted 31.9%

OCCN1CCN(c2cc(-c3cccc(OC(F)(F)F)c3)nc3ccc(N4CCCC4)cc23)CC1
inactive: SK-MEL-2 melanoma; 10 µM unless noted 93.3% | EKVX NSCLC; 10 µM unless noted 75.9% | SN12C renal; 10 µM unless noted 59.5% | UO-31 renal; 10 µM unless noted 37.1% | TK-10 renal; 10 µM unless noted 69.3% | ACHN renal; 10 µM unless noted 44.7% | CAKI-1 renal 40.5% | A498 renal; 10 µM unless noted 68.3% | CCRF-CEM leukemia; 10 µM unless noted 40% | MOLT-4 leukemia; 10 µM unless noted 11.2%

COc1ccc2c(c1)c(-c1nc(-c3c[nH]c4c(Cl)nccc34)cs1)cn2C
inactive: SK-MEL-2 melanoma; 10 µM unless noted 108% | EKVX NSCLC; 10 µM unless noted 34.8% | SN12C renal; 10 µM unless noted 95.9% | UO-31 renal; 10 µM unless noted 90.8% | TK-10 renal; 10 µM unless noted 35.7% | ACHN renal; 10 µM unless noted 85.4% | CAKI-1 renal 98.7% | A498 renal; 10 µM unless noted 94.7% | CCRF-CEM leukemia; 10 µM unless noted 93.7% | MOLT-4 leukemia; 10 µM unless noted 85%

COc1ccc(-c2ccc(-c3ccc(C(=N)N)cn3)o2)cc1Cl
inactive: SK-MEL-2 melanoma; 10 µM unless noted 83.1% | EKVX NSCLC; 10 µM unless noted 70.4% | SN12C renal; 10 µM unless noted 44.5% | UO-31 renal; 10 µM unless noted 52.4% | TK-10 renal; 10 µM unless noted 94.4% | ACHN renal; 10 µM unless noted 17.3% | CAKI-1 renal 40.2% | A498 renal; 10 µM unless noted 80.5% | MOLT-4 leukemia; 10 µM unless noted 10.7%
active: CCRF-CEM leukemia; 10 µM unless noted -4.6%

O=[N+]([O-])c1ccc2[nH]c3nccc(NCc4cccc(Cl)c4)c3c2c1
inactive: SK-MEL-2 melanoma; 10 µM unless noted 93% | EKVX NSCLC; 10 µM unless noted 50.8% | SN12C renal; 10 µM unless noted 86.5% | UO-31 renal; 10 µM unless noted 87.2% | TK-10 renal; 10 µM unless noted 72.8% | ACHN renal; 10 µM unless noted 68.2% | CAKI-1 renal 60.2% | A498 renal; 10 µM unless noted 71.4% | CCRF-CEM leukemia; 10 µM unless noted 79.6% | MOLT-4 leukemia; 10 µM unless noted 75.9%

COc1ccc(-c2csc(NC(=O)CN3CCN(CCO)CC3)n2)cc1NS(=O)(=O)c1cccc2c(N(C)C)cccc12
inactive: SK-MEL-2 melanoma; 10 µM unless noted 86.9% | EKVX NSCLC; 10 µM unless noted 80.9% | SN12C renal; 10 µM unless noted 89.1% | UO-31 renal; 10 µM unless noted 61.4% | TK-10 renal; 10 µM unless noted 109% | ACHN renal; 10 µM unless noted 87% | CAKI-1 renal 75.6% | A498 renal; 10 µM unless noted 102% | CCRF-CEM leukemia; 10 µM unless noted 54.8% | MOLT-4 leukemia; 10 µM unless noted 65.4%

CN(C)CCNc1ncc(F)c(-c2cnc3cc(-c4cnn(C)c4)ccn23)n1
inactive: SK-MEL-2 melanoma; 0.005 µM 109% | SK-MEL-2 melanoma; 30 µM 64.6% | EKVX NSCLC; 0.005 µM 97% | EKVX NSCLC; 30 µM 70.1% | SN12C renal; 0.005 µM 98.4% | SN12C renal; 30 µM 30.7% | UO-31 renal; 0.005 µM 94% | UO-31 renal; 30 µM 17.1% | TK-10 renal; 0.005 µM 105% | TK-10 renal; 30 µM 56.4% | ACHN renal; 0.005 µM 96.7% | ACHN renal; 30 µM 15.5% | A498 renal; 0.005 µM 99% | A498 renal; 30 µM 41.9% | CCRF-CEM leukemia; 0.005 µM 101% | CCRF-CEM leukemia; 30 µM 14.1% | MOLT-4 leukemia; 0.005 µM 104%
active: MOLT-4 leukemia; 30 µM 1.39%
